The values that follow come from PubChem BioAssay (NCATS).

What all share (test): Cytotoxic Profiling of Annotated Libraries Using Quantitative High-Throughput Screening (AID 1296008); note: nearly all actives have a fitted effect of over 60% in size
Common to all, as to conditions: Five cell lines viability, CellTiter-Glo ATP luminescence, 48-72 h; max response: stronger effect = lower value

One assay relates to CRL-7250. A digest of the protocol:
(§1)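 Compounds were pin-transferred onto cells and incubated 48 or 72 hr at 37 degree Celsius, 95% humidity. CellTiter-Glo was added, plates sat 10 min at room temperature, then ATP-coupled luminescence was imaged as the viability read-out.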

The next assay has as its system HEK293. A digest of the protocol: as §1
The test system of the next assay is HaCat. A digest of the protocol:
as §1

Another assay has as its system KB-3-1. A digest of the protocol: as §1
The next assay concerns NIH3T3. A digest of the protocol:
as §1

Each structure is given as a SMILES string. Results filed as inconclusive are left out. Unmarked numbers belong to inactive results. The source made the active and inactive calls. Calls come from the whole dose curve; as a rule, active = well fitted inhibition curve with a large enough effect; inconclusive = small, poorly fitted or top-dose-only effect; inactive = flat fitted curve, though single readings scatter.
% is set by controls: 0 for no effect and ±100 for the full control effect; potency is the fitted concentration of half-maximal effect.

Consider `CC1(C)CCC2(C(=O)O)C(O)CC3(C)C(=CCC4C5(C)CCC(OC6OC(CO)C(O)C(O)C6OC6OC(CO)C(O)C(O)C6OC6OCC(O)(CO)C6O)C(C)(C)C5CCC43C)C2C1` (stereo not given), for which the max response with CRL-7250 was -4.69%; in the assay with HEK293, -13.6%. Also, the compound was classed as inactive in the assay with HaCat, with KB-3-1 and in the assay on NIH3T3.
For `COc1cc(CO)ccc1O[C@@H]1O[C@H](CO)[C@@H](O)[C@H](O)[C@H]1O`, the max response was -0.424% in the assay with CRL-7250, -18.7% with HEK293 and 5.53% with KB-3-1. Further, the call in the assay on HaCat and in the assay on NIH3T3 was inactive.
As to `C[C@@H]1C[C@@H](O)[C@@]23CO[C@]2(CO)CCC[C@@H]3[C@@]12C[C@@H](c1ccoc1)OC2=O`, the max response in the assay on CRL-7250 is -8.12%; with HEK293, 2.85%; with HaCat, -3.9%; in the assay with KB-3-1, 7.05%. In addition, in the assay with NIH3T3, the result was inactive.
Consider `CC1=C(CO)C2(C)CCCC(C)(C)C2C(O)C1O` (stereo not given), for which the max response with CRL-7250 is -6.52%; in the assay with HEK293 it was -5.93%. Moreover, the compound was called inactive with HaCat, with KB-3-1 and in the assay with NIH3T3.
As to `COc1cc(CO)cc(OC)c1O[C@@H]1O[C@H](CO)[C@@H](O)[C@H](O)[C@H]1O`, the max response is -11.4% with CRL-7250, -2.97% in the assay with HEK293 and 4.69% in the assay with KB-3-1. In addition, the compound was called inactive in the assay on HaCat and in the assay with NIH3T3.
Turning to `CC[C@@H]1C(=O)O[C@]23C=C[C@@H]4C(C(=O)OC)=CO[C@H](O[C@@H]12)[C@@H]43`, the max response with CRL-7250 is -23.4%; in the assay with HEK293 it was -18.1%; in the assay with KB-3-1 it was -9.89%; with NIH3T3, 1.97%. Further, the call in the assay on HaCat was inactive.
`O=C(OCC1=C[C@@H](O)[C@@H]2C=CO[C@@H](O[C@@H]3O[C@H](CO)[C@@H](O)[C@H](O)[C@H]3O)[C@H]12)c1ccc(O)cc1`: the max response is -4.11% in the assay with CRL-7250, 1.2% in the assay on HEK293 and 1.69% in the assay on KB-3-1. Further, the call in the assay on HaCat and with NIH3T3 was inactive.
With `COc1ccccc1CN[C@H]1CCCN[C@H]1c1ccccc1`, the compound was called inactive in the assay on CRL-7250, in the assay with HaCat and in the assay with NIH3T3. Also, the max response in the assay on HEK293 is -1.91%; in the assay on KB-3-1 it was 1.76%.
As to `CC(C)c1cc2c(c(O)c1O)[C@@]13CCCC(C)(C)C1[C@@H](O)[C@@H]2OC3=O` (stereo not given in full), the max response in the assay with CRL-7250 was 4.77%; in the assay with HEK293, -8.48%; in the assay with KB-3-1, 7.44%. The compound was classed as inactive in the assay on HaCat and in the assay on NIH3T3.
Regarding `CC1=CC[C@@]2(C)CC[C@@](O)(C(C)C)[C@@H]2[C@@H](O)C1`, the max response was 2.53% with CRL-7250, 0.0265% in the assay on HEK293 and 1.77% in the assay on HaCat. Besides, the compound was called inactive in the assay with KB-3-1 and with NIH3T3.
For `C[C@@H]1O[C@@H](O[C@H]2[C@H](O[C@H]3[C@H](O[C@H]4CC[C@@]5(C)C(CC[C@]6(C)C5CC=C5[C@@H]7CC(C)(C)C[C@@H](O)[C@]7(C)CC[C@]56C)C4(C)C)O[C@H](C(=O)O)[C@@H](O)[C@@H]3O)O[C@H](C(=O)O)[C@H](O)[C@@H]2O)[C@H](O)[C@H](O)[C@H]1O` (stereo not given in full), the max response with CRL-7250 is -7.66%; in the assay with HEK293, -8.11%; in the assay on NIH3T3 it was 0.708%. The result in the assay on HaCat and in the assay on KB-3-1 was inactive.
In the case of `CC1CCC2(C(=O)OC3OC(CO)C(O)C(O)C3O)CCC3(C)C(=CCC4C5(C)CCC(O)C(C)(CO)C5CCC43C)C2C1(C)O` (stereo not given), the outcome in the assay on CRL-7250, with HaCat, with KB-3-1 and in the assay on NIH3T3 was inactive. The max response in the assay with HEK293 was -1.85%.
Consider `O=C(O)c1ccncc1Nc1nn(CCN2CCC(F)(F)CC2)c2ccc(F)cc12`, for which the max response in the assay with CRL-7250 is -22.9%; with HEK293 it was 0.878%; in the assay with KB-3-1 it was 9.77%; in the assay on NIH3T3, 1.4%. Further, in the assay on HaCat, the outcome was inactive.
In the case of `C#CCCCn1cc(-c2cccc3c2N[C@@H](C)CC(=O)N3)cn1`, the Potency with CRL-7250 is 18.4 µM (active). Also, the max response is -6.8% in the assay on HEK293 and -14.3% in the assay on HaCat. Besides, the compound was called inactive with KB-3-1 and in the assay with NIH3T3.
On to `CC1(C(=O)O)CC[C@]2(C(=O)OC3OC(CO)C(O)C(O)C3O)CC[C@]3(C)C(=CCC4[C@@]5(C)CC[C@H](OC6OCC(O)C(O)C6OC6OC(CO)C(O)C(O)C6O)C(C)(C)C5CC[C@]43C)C2C1` (stereo not given in full), for which the max response in the assay on CRL-7250 is 0.0336%; in the assay on HEK293 it was -7.14%; with NIH3T3, 0.38%. Besides, the compound was classed as inactive with HaCat and in the assay with KB-3-1.
As for `CC1(C)C(=O)N2c3ccccc3C(O)(CC(C(=O)O)n3cnc4ccccc4c3=O)C2N1O` (stereo not given), the max response with CRL-7250 was 0.472%; in the assay with HEK293, -0.978%; in the assay with KB-3-1, 4.14%; with NIH3T3, 1.17%. For the same compound, in the assay on HaCat, the compound was called inactive.
Consider `C=Cc1ccc(O[C@@H]2O[C@H](CO[C@@H]3O[C@@H](C)[C@H](O)[C@@H](O)[C@H]3O)[C@@H](O)[C@H](O)[C@H]2O)cc1`, for which the max response in the assay with CRL-7250 is -5.44%; with HEK293 it was -5.77%; in the assay with KB-3-1 it was 6.98%; with NIH3T3, -1.18%. Further, the outcome with HaCat was inactive.
For `Cc1c(Cc2ccc3ccccc3n2)c2cc(F)ccc2n1CC(=O)O`, the max response was -9.45% with CRL-7250, 0.378% in the assay on HEK293 and 7.66% in the assay with KB-3-1. The call in the assay on HaCat and in the assay on NIH3T3 was inactive.
Turning to `CC(=O)O[C@H]1[C@H](OC(=O)C(C)C)[C@]2(C)OC3(CC[C@]2(C)[C@H]2CCC[C@]4(CO4)[C@]12C)COC(=O)C3` (stereo not given in full), the max response with CRL-7250 was -5.19%; in the assay on HEK293, -0.769%; with KB-3-1, 4.61%; with NIH3T3, -0.316%. Moreover, in the assay on HaCat, the compound was called inactive.
